Experiments:
Test in all cases: DAPPL (digital affinity profiling via proximity ligation, sequencing); 10 mM Tris-HCl pH 7.5, 50 mM NaCl, 1 mM DTT, 4% glycerol, room temperature, 30 min; GST-TFs on glutathione beads, 16-mer random dsDNA library, 0.1% formaldehyde crosslink after washing; high values mean tight binding
Settings in all cases: protein: recombinant; tags: N-terminal GST; dsDNA, one strand shown
FLI1 = target: T1, FLI1 (Homo sapiens, UniProt Q01543 1-452)
T1 sequence: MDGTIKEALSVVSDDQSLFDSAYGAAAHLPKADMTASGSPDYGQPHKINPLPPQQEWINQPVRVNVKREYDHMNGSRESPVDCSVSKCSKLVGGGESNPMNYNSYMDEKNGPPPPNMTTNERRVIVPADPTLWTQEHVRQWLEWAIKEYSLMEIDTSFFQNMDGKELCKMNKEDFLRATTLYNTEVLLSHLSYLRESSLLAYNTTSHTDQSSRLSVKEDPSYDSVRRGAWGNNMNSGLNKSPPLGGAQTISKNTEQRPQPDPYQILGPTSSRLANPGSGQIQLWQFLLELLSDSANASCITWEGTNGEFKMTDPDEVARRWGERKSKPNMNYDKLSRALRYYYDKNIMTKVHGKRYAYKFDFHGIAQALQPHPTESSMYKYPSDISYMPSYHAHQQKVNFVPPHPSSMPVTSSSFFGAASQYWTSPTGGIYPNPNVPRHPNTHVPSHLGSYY
How it was run: (§1)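 Binding signal is each hexamer's read frequency for a factor divided by its frequency in the tag-only sample. The factors were GST-fused human transcription factors from yeast, captured on glutathione beads, DNA-barcoded and pooled with that sample. Pools were incubated with 200 nmole of a random double-stranded 16-mer DNA library in Tris/NaCl/DTT/glycerol buffer at room temperature for 30 min, then washed, crosslinked with 0.1% formaldehyde, proximity-ligated with BsaI/T4 ligase (1 h, 37 °C), PCR-amplified and sequenced on an Illumina NextSeq500.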

ELK1 = target: T2, ELK1 (Homo sapiens, UniProt P19419 1-428)
T2 sequence: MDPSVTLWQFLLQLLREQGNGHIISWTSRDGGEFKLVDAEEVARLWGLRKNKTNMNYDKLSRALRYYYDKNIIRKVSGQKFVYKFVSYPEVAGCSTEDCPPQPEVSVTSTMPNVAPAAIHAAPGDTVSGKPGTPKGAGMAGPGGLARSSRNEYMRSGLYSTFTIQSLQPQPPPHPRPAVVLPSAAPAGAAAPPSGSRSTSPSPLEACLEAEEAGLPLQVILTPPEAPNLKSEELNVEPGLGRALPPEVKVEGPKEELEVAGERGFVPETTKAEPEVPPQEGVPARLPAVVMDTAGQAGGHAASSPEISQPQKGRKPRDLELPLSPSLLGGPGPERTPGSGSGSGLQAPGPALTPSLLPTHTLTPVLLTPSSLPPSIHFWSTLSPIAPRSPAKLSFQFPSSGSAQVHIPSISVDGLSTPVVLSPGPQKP
How it was run: as §1

GABPA = target: T3, GABPA (Homo sapiens, UniProt Q06546 1-454)
T3 sequence: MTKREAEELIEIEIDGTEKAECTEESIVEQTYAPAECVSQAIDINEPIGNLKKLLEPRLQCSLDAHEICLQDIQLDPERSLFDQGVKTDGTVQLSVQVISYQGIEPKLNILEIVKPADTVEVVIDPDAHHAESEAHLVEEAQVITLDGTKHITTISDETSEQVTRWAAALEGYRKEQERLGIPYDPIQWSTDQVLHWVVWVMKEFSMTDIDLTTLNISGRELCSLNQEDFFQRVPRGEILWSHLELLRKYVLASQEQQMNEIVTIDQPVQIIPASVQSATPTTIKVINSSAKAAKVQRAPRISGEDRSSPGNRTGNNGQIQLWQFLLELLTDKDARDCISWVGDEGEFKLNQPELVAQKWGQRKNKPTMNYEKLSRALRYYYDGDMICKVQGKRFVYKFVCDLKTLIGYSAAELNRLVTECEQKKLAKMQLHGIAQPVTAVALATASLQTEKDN
How it was run: as §1

ERG = target: T4, ERG (Homo sapiens, UniProt P11308 1-479)
T4 sequence: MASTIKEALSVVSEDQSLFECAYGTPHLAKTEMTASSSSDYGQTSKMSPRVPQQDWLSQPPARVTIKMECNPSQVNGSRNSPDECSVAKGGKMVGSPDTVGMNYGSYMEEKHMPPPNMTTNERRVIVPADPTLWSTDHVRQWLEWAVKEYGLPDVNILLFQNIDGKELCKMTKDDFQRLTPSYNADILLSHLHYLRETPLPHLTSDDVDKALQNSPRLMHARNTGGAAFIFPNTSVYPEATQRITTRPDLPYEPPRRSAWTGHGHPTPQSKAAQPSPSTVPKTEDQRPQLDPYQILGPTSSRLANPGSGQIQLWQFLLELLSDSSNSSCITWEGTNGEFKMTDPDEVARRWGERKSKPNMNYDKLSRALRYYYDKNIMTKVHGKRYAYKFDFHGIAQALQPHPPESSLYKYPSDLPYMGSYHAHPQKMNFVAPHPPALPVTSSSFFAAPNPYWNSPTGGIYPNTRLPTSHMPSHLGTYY
How it was run: as §1

ELF1 = ELF1 (Homo sapiens, UniProt P32519 1-619)
How it was run: as §1

EHF = target: T5, EHF (Homo sapiens, UniProt Q9NZC4 1-300)
T5 sequence: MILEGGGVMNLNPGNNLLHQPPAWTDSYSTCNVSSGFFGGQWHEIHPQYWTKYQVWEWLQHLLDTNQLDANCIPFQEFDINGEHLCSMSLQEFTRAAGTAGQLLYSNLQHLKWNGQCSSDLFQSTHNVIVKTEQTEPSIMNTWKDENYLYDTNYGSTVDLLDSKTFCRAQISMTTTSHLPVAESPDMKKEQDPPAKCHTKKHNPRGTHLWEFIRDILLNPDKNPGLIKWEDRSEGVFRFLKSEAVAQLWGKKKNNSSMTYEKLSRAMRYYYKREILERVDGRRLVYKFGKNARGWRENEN
How it was run: as §1

SPI1 = SPI1 (Homo sapiens, UniProt P17947 1-270)
How it was run: as §1

SPIB = SPIB (Homo sapiens, UniProt Q01892 1-262)
How it was run: as §1

ELK3 = target: T6, ELK3 (Homo sapiens, UniProt P41970 1-407)
T6 sequence: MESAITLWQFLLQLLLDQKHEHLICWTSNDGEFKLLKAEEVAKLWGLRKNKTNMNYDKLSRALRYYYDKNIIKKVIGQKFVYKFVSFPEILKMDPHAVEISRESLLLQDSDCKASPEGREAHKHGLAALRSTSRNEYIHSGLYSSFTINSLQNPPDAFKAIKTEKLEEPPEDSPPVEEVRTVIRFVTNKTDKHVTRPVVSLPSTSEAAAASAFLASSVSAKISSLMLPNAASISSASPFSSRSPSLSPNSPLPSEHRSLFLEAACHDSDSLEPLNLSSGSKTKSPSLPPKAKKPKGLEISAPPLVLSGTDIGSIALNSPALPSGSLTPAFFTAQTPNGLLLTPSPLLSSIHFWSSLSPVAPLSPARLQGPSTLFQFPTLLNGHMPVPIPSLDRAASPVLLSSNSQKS
How it was run: as §1

Sequence of SPIB (Q01892 whole entry): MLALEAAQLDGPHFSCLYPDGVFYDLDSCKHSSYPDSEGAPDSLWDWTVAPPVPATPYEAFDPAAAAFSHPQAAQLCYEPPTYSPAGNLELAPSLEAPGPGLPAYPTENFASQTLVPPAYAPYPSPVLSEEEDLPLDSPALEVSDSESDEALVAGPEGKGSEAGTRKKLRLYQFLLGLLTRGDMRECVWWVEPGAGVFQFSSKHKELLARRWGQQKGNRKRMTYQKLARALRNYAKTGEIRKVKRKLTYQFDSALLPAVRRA
Sequence of ELF1 (P32519 whole entry): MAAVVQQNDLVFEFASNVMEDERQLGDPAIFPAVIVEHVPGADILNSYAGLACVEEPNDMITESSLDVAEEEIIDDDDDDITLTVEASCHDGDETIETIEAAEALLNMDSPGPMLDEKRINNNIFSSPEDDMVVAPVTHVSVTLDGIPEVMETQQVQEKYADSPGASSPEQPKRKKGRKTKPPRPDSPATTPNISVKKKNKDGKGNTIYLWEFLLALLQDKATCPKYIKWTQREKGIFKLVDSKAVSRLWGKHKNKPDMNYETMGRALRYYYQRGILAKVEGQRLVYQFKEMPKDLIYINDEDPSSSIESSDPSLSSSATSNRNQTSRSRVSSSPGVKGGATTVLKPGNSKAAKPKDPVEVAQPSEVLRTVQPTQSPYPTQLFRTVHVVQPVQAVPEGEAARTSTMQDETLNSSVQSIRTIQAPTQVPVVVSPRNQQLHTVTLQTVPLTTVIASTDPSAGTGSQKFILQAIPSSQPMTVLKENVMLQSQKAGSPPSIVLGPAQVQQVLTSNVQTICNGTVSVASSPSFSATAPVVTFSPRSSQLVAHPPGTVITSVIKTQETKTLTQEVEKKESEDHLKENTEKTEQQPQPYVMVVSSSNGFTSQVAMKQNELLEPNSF

Sequence	binding signal (FLI1)	binding signal (ELK1)	binding signal (GABPA)	binding signal (ERG)	binding signal (ELF1)	binding signal (EHF)	binding signal (SPI1)	binding signal (SPIB)	binding signal (ELK3)
TATGAC	1.31 fold enrichment (6-mer frequency, TF over GST control)	1.34 fold enrichment (6-mer frequency, TF over GST control)	1.37 fold enrichment (6-mer frequency, TF over GST control)	1.31 fold enrichment (6-mer frequency, TF over GST control)	1.34 fold enrichment (6-mer frequency, TF over GST control)	1.23 fold enrichment (6-mer frequency, TF over GST control)	1.27 fold enrichment (6-mer frequency, TF over GST control)	1.4 fold enrichment (6-mer frequency, TF over GST control)	1.32 fold enrichment (6-mer frequency, TF over GST control)
TAATTG	1.38 fold enrichment (6-mer frequency, TF over GST control)	1.43 fold enrichment (6-mer frequency, TF over GST control)	1.38 fold enrichment (6-mer frequency, TF over GST control)	1.27 fold enrichment (6-mer frequency, TF over GST control)	1.3 fold enrichment (6-mer frequency, TF over GST control)	1.37 fold enrichment (6-mer frequency, TF over GST control)	1.47 fold enrichment (6-mer frequency, TF over GST control)	1.37 fold enrichment (6-mer frequency, TF over GST control)	1.5 fold enrichment (6-mer frequency, TF over GST control)
ACCGAC	1.41 fold enrichment (6-mer frequency, TF over GST control)	1.29 fold enrichment (6-mer frequency, TF over GST control)	1.29 fold enrichment (6-mer frequency, TF over GST control)	1.29 fold enrichment (6-mer frequency, TF over GST control)	1.3 fold enrichment (6-mer frequency, TF over GST control)	1.23 fold enrichment (6-mer frequency, TF over GST control)	1.4 fold enrichment (6-mer frequency, TF over GST control)	1.34 fold enrichment (6-mer frequency, TF over GST control)	1.35 fold enrichment (6-mer frequency, TF over GST control)
TCATAT	1.21 fold enrichment (6-mer frequency, TF over GST control)	1.2 fold enrichment (6-mer frequency, TF over GST control)	1.26 fold enrichment (6-mer frequency, TF over GST control)	1.2 fold enrichment (6-mer frequency, TF over GST control)	1.29 fold enrichment (6-mer frequency, TF over GST control)	1.24 fold enrichment (6-mer frequency, TF over GST control)	1.18 fold enrichment (6-mer frequency, TF over GST control)	1.4 fold enrichment (6-mer frequency, TF over GST control)	1.17 fold enrichment (6-mer frequency, TF over GST control)
TTGACA	1.38 fold enrichment (6-mer frequency, TF over GST control)	1.37 fold enrichment (6-mer frequency, TF over GST control)	1.44 fold enrichment (6-mer frequency, TF over GST control)	1.34 fold enrichment (6-mer frequency, TF over GST control)	1.37 fold enrichment (6-mer frequency, TF over GST control)	1.29 fold enrichment (6-mer frequency, TF over GST control)	1.25 fold enrichment (6-mer frequency, TF over GST control)	1.28 fold enrichment (6-mer frequency, TF over GST control)	1.28 fold enrichment (6-mer frequency, TF over GST control)
GCATTT	1.38 fold enrichment (6-mer frequency, TF over GST control)	1.38 fold enrichment (6-mer frequency, TF over GST control)	1.36 fold enrichment (6-mer frequency, TF over GST control)	1.3 fold enrichment (6-mer frequency, TF over GST control)	1.33 fold enrichment (6-mer frequency, TF over GST control)	1.37 fold enrichment (6-mer frequency, TF over GST control)	1.58 fold enrichment (6-mer frequency, TF over GST control)	1.38 fold enrichment (6-mer frequency, TF over GST control)	1.4 fold enrichment (6-mer frequency, TF over GST control)
ATCTAG	1.12 fold enrichment (6-mer frequency, TF over GST control)	1.16 fold enrichment (6-mer frequency, TF over GST control)	1.12 fold enrichment (6-mer frequency, TF over GST control)	1.1 fold enrichment (6-mer frequency, TF over GST control)	1.1 fold enrichment (6-mer frequency, TF over GST control)	1.14 fold enrichment (6-mer frequency, TF over GST control)	1.14 fold enrichment (6-mer frequency, TF over GST control)	1.2 fold enrichment (6-mer frequency, TF over GST control)	1.23 fold enrichment (6-mer frequency, TF over GST control)

Source: paper PMC7862700, “An all-to-all approach to the identification of sequence-specific readers for epigenetic DNA modifications on cytosine”
